# This is a sample that favours compounds with a hit; in the whole collection about 20% have one here.
# Shiga inhibitor = Shiga toxin inhibition; Vero cells, Shiga toxin protein synthesis inhibition reporter; inhibition, % at 38.7 µM; 290,000 compounds, 9.2% hits; AID 2315; in the data active = inhibition mostly above about 28%, no sharp cut-off; inactive = mostly below about 43%; note: 0% is about no effect
# Pf growth 96h = inhibits malaria parasite growth, 96 h; P. falciparum luciferase reporter growth, 96 h; Potency, µM (highest dose often 28.7 µM), without a hit: top-dose activity change, negative = inhibition, hits mostly inhibitors; 320,000 compounds, 6.9% hits; note: potency is the fitted concentration of half-maximal effect; % is set by controls: 0 for no effect and ±100 for the full control effect
#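 96 h incubation, 37 C, 5% CO2, of luciferase-reporter P. falciparum-infected RBCs (2% hematocrit, 0.05% parasitemia final) with test compounds; endpoint luminescence.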
# Pf growth 48h = inhibits P. falciparum growth in the first generation, 48 h; 310,000 compounds, 5.9% hits; P. falciparum luciferase growth in erythrocytes, 48 h; Potency, µM (highest dose often 28.7 µM), for the others: at the highest dose activity change, negative = inhibition, actives largely listed as inhibitors; note: potency is the fitted concentration of half-maximal effect; % is set by controls: 0 for no effect and ±100 for the full control effect
#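 Growth was read as firefly luciferase luminescence after a 48 h, 37 C, 5% CO2 exposure of compounds to reporter-bearing P. falciparum cultures (0.1% parasitemia, 2% hematocrit final) in Albumax-supplemented RPMI 1640.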
# Cycloheximide cs = affects cycloheximide protein synthesis inhibition readout, counter-screen; cell reporter, cycloheximide protein synthesis inhibition counterscreen; max response, %; 300,000 compounds, 12% hits; in the data active = max response mostly above about 13%, no sharp cut-off; inactive = mostly below about 14%; note: read at 38.3 µM for the half of the compounds with a filed dose; 0% is about no effect
# HCMV antiviral = inhibitors of human cytomegalovirus | HFF cells, HCMV-luciferase reporter, 72 h; active compounds read low | activity change, negative = inhibition, % at 57.5 µM | 410,000 compounds, 4.5% hits; in the data active = activity change below about -60%; inconclusive = no clear call, values can overlap the other calls; inactive = above about -39%; note: % is set by controls: 0 for no effect and ±100 for the full control effect
#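 HFF cells seeded 16 h at 37C, treated with compounds, infected with luciferase-reporter HCMV at MOI 1 PFU/cell; luciferase read at 72 h post infection, normalized to buffer-only and Salinomycin controls.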
# * = called active by the depositor; i = inactive; ? = inconclusive; nt = no result shown; ! = not active in a repeat; [ ] = another dose, or the depositor's remark. Unless noted, calls come from the whole dose curve; as a rule, active = well fitted inhibition curve with a large enough effect; inconclusive = small, poorly fitted or top-dose-only effect, or another doubt; inactive = no such curve, though single readings can be large or run the other way.
SMILES,Shiga inhibitor,Pf growth 96h,Pf growth 48h,Cycloheximide cs,HCMV antiviral
NC(C(=O)O)C1CC(Cl)=NO1 (centres undefined),-11,3.3µM*,?,-4,nt
CC(C)CC1Nc2ncnc(N3CCOCC3)c2N(Cc2ccc(Cl)cc2)C1=O (centres undefined),nt,nt,nt,nt,-101*!
Cc1cccc(-n2c(SCC(=O)Nc3ncc(Cl)cc3Cl)nc3ccccc32)c1,13,4.7µM*,?,11,-99*
Cc1nc(-c2ccc(NC(=O)C(C)(C)C)cc2)c(-c2ccccc2)o1,13,4.1µM*,nt,-1,-27
Cc1ccc(-c2nnc3c4ccccc4c(C)nn23)cc1S(=O)(=O)N1CCN(CCO)CC1,-1,?,0.41µM*,6,45
O=[N+]([O-])c1ccc2ncnc(N3CCN(Cc4ccc5c(c4)OCO5)CC3)c2c1,-10,?,?,1,-80*
CCOc1ccc(CNC(=O)c2ccc(NC(=O)C3=CSCCO3)cc2)cc1,20,?,0%,34*,23
CN1CCN(c2ccc3nccnc3c2)CC1,34,5%,i,31,12
O=C(CNC(=O)c1cccs1)NCCN1CCC(Cc2ccccc2)CC1,-5,?,4%,6,11
CCn1cnc2c(=O)oc3ccc(S(=O)(=O)N4CCN(c5cc(C)ccc5C)CC4)cc3c21,nt,nt,nt,nt,-3
Cc1cc(C)c2cc(CN(Cc3ccco3)C(=O)NCc3ccccc3)c(=O)[nH]c2c1,-9,15µM*,0%,3,-29
COc1ccccc1-n1c(SCC(=O)NC(C)(C)C)nc(O)c(Cc2ccccc2)c1=O,13,-8%,-4%,-5,7
COCCNC(=O)CSc1c2c(nc3cc(Cl)ccc13)CCCC2,nt,nt,nt,nt,5
O=C(NN1CCOCC1)c1cccc(COc2cccc(Br)c2)c1,61,?,26%,16*,82
COc1ccc(CNC(=O)/C=C/c2ccco2)cc1OC,-12,0%,27%,0,-89*
N=C(N)SCc1nc2ccccc2c(=O)n1-c1ccccc1,68*,126%,109%,45*,-5
O=C(c1cc(-c2ccc(Cl)cc2)nc2ccccc12)N1CCC1,nt,?,?,nt,-1
Cc1cccc(Cn2c(CNC(=O)c3ccccc3)nc3ccccc32)c1,nt,nt,nt,nt,0
CCOC(=O)c1sc(NC(=O)CS(=O)(=O)c2ccc(C)cc2)nc1C,11,5%,20%,-2,?
COc1cccc(C(=O)N(Cc2sccc2C)C2CCS(=O)(=O)C2)c1 (centres undefined),nt,nt,nt,nt,26
CCCCc1ccc(NC(=O)c2ccc3c(c2)CCN3S(=O)(=O)CC)cc1,nt,nt,nt,nt,-64*
CC1=CC(=O)c2ccccc2C1=O,17,15µM*,?,7,?
COC(=O)[C@@H]1[C@@H](CO)[C@@H]2Cn3c(ccc(Br)c3=O)[C@@H]2N1C(=O)CN(C)C,nt,nt,nt,nt,-2
CC1Sc2ccc(S(=O)(=O)CCC(=O)NCc3ccccc3)cc2NC1=O (centres undefined),-5,?,-1%,-9,-24
Cc1cc(NC(=O)C2CC(=O)OC2c2ccccc2)no1 (centres undefined),7,34%,39%,3,-14
SMILES,Shiga inhibitor,Pf growth 96h,Pf growth 48h,Cycloheximide cs,HCMV antiviral
COc1ccc(CNC(=O)Cn2c(=O)oc3cc(S(=O)(=O)N4CCCC4)ccc32)cc1,37,?,?,0,-34
Cc1nc(Sc2nnnn2-c2ccccc2)c(C#N)c(C)c1C,-4,?,nt,-4,-14
COc1cc(/C=N/N=C2/NC(=O)C(CC(=O)O)S2)ccc1OCc1ccc(Cl)cc1 (centres undefined),38,?,41%,20*,13
CC1Sc2ccc(S(=O)(=O)CCC(=O)N3CCc4ccccc43)cc2NC1=O (centres undefined),-3,17µM*,-1%,-12,0
CC(=O)O[C@H]1CC[C@]2(C=O)C3CC[C@]4(C)[C@@H](C5=CC(=O)OC5)CC[C@]4(O)C3CC[C@]2(O)C1 (some centres undefined),-14,nt,nt,-7,nt
Cc1ccc(CCNC(=O)c2cnc3c(-c4ccc(F)cc4)c(C)nn3c2C)cc1,nt,nt,nt,nt,20
CCCCn1cnc2c1c(=O)n(CC(=O)c1cc(C)n(C)c1C)c(=O)n2CC(C)C,-20,12µM*,nt,-1,-7
Cc1nnc(NC(=O)c2cccc(NC(=O)C(C)C)c2)s1,49,nt,?,10,40
CC/C(=N\NC(=O)c1csc(C)c1C)c1cccs1,95*,87%,176%,37*,144
Cc1ccc2nc(-c3ccc(SCC(=O)Nc4ccc5c(c4)OCCO5)nc3)[nH]c2c1,81*,54%,-50%,107*,45
NC(=O)CC(NC(=O)Cc1ccc(Cl)cc1)c1ccc(NCCN2CCOCC2)c([N+](=O)[O-])c1 (centres undefined),-6,?,-10%,0,-19
C=CCn1c(=NC(=O)c2ccc(S(=O)(=O)N3CCc4ccccc4C3)cc2)sc2cc(S(N)(=O)=O)ccc21,-8,?,-24%,-3,-65*
O=C(Nc1cccc(OC(F)(F)F)c1)C1Cc2c(-c3ccco3)ccnc2O1 (centres undefined),nt,nt,nt,nt,6
O=C(Cn1c(=O)n(-c2cccc(Cl)c2)c(=O)c2sc3ccccc3c21)N1CCCC1,nt,nt,nt,nt,-81*
CC(C)(C)C1CCC(=O)N(CCC#N)CC1 (centres undefined),8,47%,6%,-4,31
COc1cc(F)c(S(=O)(=O)N2CCN(S(=O)(=O)c3ccc4c(c3)OCCO4)CC2)c(F)c1,-5,nt,nt,-7,nt
c1ccc(-c2ccc(OCCCn3cncn3)cc2)cc1,61*,?,71%,41*,-19
COc1ccc(N(C)S(=O)(=O)c2cccc(C(=O)N3CCN(c4cccc(C)c4C)CC3)c2)cc1,nt,nt,nt,nt,-29
Nc1ccccc1-c1nc2ccccc2c(=O)o1,29*,?,-7%,18*,40
Nc1nc(Cl)cc(Sc2ccc3ccccc3c2)n1,27,37%,1%,10,13
Cc1ccc(NC(=S)NNC(=O)c2ccco2)cc1,66*,118%,114%,31*,65
COc1ccc(N2CCN(CCNC(=O)CCS(=O)(=O)c3cccc4nsnc34)CC2)cc1,7,-11%,-12%,8,nt
COc1ccc(CN2C(=O)C(Cc3ccccc3)Nc3ncnc(N4CCCCC4)c32)cc1 (centres undefined),nt,12µM*,5.2µM*,nt,nt
CCCCNC1=CC(=O)C(=O)c2ccccc21,4,-13%,0%,4,-35
Cc1cccc(CC(=O)N2CCOCC2)c1,-14,?,-7%,-2,-11
COc1ccc(N(CC(=O)NCCSC2CCCCC2)S(=O)(=O)c2ccccc2)cc1OC,20,?,13µM*,-1,12
CC(=O)c1c(C)[nH]c(C(=O)CSc2nc3ccccc3n2C)c1C,-10,?,0%,-2,-78*
CCOC(=O)C1=CCN(S(=O)(=O)c2ccc(C)cc2)C1c1ccc(C(C)C)cc1 (centres undefined),nt,nt,nt,nt,-40
CC1=CCn2c(=O)c3ccccc3c(=O)n2C1,14,74%,19%,11,-26
COCc1cc(C)nc2sc(C(=O)Nc3ccccc3Br)c(N)c12,-3,?,27%,-4,-31

# Source: PubChem (National Center for Advancing Translational Sciences (NCATS))
